# Assay results reported in PubChem BioAssay AID2073 (Sanford-Burnham Center for Chemical Genomics, 2009).
# The campaign covered roughly 290,000 compounds. About 570 (0.2%) were called active. Inconclusive results (about 1%) are left out. No stated cut-off is given here; in the data, active means inhibition mostly above about 51% (no sharp cut-off); inconclusive means no clear call, values can overlap the other calls; inactive means mostly below about 53%. This excerpt belongs to a sample that is enriched for actives.
# Molecular target: Voltage-dependent N-type calcium channel subunit alpha-1B (Homo sapiens) (UniProt Q00975)
# Test: inhibitors of Mint1-CaV2.2 protein interaction, biochemical, HTRF (AID 2073)
# Details: at 20 µM, stronger effect = higher value
# [1] = measured here: average of repeat tests
# Chain of Voltage-dependent N-type calcium channel subunit alpha-1B (Homo sapiens) (Q00975 whole entry, looked up): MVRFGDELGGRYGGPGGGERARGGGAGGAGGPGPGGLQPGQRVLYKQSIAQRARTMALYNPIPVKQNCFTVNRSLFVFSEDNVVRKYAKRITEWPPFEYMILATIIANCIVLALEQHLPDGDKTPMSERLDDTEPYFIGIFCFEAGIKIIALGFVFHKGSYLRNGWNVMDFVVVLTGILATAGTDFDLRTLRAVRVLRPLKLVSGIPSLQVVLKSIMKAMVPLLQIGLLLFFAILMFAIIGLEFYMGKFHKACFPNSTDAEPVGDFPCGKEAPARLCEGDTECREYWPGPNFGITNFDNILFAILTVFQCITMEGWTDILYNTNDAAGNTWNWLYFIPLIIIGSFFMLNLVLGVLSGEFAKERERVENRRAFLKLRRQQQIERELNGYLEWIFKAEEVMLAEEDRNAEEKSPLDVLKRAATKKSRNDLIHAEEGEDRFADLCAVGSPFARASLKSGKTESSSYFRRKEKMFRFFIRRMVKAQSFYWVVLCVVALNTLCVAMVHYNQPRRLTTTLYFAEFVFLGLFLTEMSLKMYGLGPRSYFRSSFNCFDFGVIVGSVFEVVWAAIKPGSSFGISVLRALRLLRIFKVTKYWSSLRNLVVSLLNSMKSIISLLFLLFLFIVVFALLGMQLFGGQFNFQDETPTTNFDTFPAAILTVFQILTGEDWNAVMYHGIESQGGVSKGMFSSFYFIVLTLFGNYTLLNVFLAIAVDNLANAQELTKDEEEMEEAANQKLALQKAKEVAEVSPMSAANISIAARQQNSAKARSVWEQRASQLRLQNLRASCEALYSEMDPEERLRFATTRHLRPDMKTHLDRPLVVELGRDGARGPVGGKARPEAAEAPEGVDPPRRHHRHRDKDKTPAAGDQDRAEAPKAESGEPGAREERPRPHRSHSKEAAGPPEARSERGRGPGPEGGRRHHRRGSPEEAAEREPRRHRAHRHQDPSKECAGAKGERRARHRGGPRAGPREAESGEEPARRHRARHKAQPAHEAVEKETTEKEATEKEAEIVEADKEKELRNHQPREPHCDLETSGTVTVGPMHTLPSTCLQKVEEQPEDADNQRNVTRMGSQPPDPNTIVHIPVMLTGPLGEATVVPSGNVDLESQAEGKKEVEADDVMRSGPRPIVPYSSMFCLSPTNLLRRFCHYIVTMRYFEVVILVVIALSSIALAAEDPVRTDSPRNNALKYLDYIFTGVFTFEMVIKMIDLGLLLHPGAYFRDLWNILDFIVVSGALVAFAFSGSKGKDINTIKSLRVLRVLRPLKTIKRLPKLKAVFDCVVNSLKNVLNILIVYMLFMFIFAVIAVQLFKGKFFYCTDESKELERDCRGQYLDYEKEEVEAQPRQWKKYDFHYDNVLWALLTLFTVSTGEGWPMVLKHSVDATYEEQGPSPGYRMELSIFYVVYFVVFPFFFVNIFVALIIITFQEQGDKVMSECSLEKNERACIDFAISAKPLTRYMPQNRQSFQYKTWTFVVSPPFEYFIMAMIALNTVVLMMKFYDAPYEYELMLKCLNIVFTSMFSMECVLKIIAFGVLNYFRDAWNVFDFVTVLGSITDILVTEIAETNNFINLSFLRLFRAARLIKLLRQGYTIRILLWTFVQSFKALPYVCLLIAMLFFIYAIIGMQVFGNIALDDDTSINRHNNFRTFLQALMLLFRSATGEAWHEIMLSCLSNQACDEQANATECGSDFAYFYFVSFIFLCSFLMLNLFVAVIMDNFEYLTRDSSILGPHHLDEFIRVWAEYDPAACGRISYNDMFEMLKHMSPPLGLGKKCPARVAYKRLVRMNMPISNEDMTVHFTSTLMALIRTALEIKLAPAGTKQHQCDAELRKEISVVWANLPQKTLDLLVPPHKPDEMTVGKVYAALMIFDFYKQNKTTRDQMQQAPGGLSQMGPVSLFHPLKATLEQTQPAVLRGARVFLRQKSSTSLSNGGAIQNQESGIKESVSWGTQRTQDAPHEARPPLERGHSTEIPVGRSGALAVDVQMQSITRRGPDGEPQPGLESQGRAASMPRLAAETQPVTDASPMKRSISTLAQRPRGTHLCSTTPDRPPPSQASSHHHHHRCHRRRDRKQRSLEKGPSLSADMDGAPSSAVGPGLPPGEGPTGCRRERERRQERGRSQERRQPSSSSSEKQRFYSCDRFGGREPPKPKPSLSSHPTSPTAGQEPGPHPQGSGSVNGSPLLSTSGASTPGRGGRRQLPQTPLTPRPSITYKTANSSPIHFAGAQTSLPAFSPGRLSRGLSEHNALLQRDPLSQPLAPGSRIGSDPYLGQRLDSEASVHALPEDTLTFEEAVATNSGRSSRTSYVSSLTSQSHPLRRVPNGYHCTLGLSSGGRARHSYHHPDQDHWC
Structure (SMILES),inhibition,inhibition [1] [%]
N#CC(C#N)=c1ccc2c(c1)N1C3=C(CCCC3)CC3CCCCC31N=2 (stereo not given),-36.3% (inactive),–
COc1ccc(NC(=O)c2c3c(nc4ccccc24)CCC3)cc1S(=O)(=O)N1CCOCC1,59.4% (inactive),41.1
CCOc1ccc2nc(NS(=O)(=O)c3ccc(NC(C)=O)cc3)sc2c1,-0.1% (inactive),–
COc1cc(C2CC(=O)N3CN(c4ccccc4C)CSC3=C2C#N)cc(OC)c1OC (stereo not given),90.6% (inactive),32.6
CCc1nc(NCCN2CCOCC2)c(C#N)c2c1CCCC2,9.8% (inactive),–
CCCOc1cccc(C(=O)O)c1,-5.1% (inactive),–
C#CCOCCOCCOCCNc1nc(N2CCN(C(=O)C(Cc3ccc(O)cc3)n3cc(C(N)CC(C)C)nn3)CC2)nc(N2CCN(C(=O)C(Cc3cc4ccccc4[nH]3)n3cc(C(N)Cc4ccc(O)cc4)nn3)CC2)n1 (stereo not given),14.6% (inactive),–
Nc1cccc2c(=O)c3ccccc3[nH]c12,41.4% (inactive),–
CCN(CC)c1nc2c3c(nc4c(c3c1C#N)CC(=O)N4c1ccc(Cl)cc1)NC(C)=N2,15.5% (inactive),–
COc1ccc2cc(C(c3nnnn3C(C)(C)C)N3CCc4ccccc4C3)c(=O)[nH]c2c1 (stereo not given),33% (inactive),–
CCOc1cc(C(=O)O)cc(Cl)c1OC,0.7% (inactive),–
Cn1c(=O)c2c(-c3ccc(C(C)(C)C)cc3)n(CC3CCCO3)cc2n(C)c1=O (stereo not given),8.1% (inactive),–
COc1ccc(N2C(=O)N(Cc3ccccc3F)c3ccccc3S2(=O)=O)cc1,-1.5% (inactive),–
CCOC(=O)c1ccc(N=NN(C)C)cc1,-7% (inactive),–
C(=C\c1ccco1)/c1nc2ccccc2[nH]1,65.6% (active),–
Cc1nc2cc(F)ccc2n1C1CCN(S(=O)(=O)c2ccccc2)CC1,5.6% (inactive),–
COC(=O)c1ccccc1NC(=O)CN1CCC(NC(=O)c2ccc(C)cc2)CC1,-3.1% (inactive),–
COCCNC(=O)/C(C#N)=C/c1ccc(OCc2ccccc2)cc1,-5.6% (inactive),–
COc1ccc(N/C(=N/c2nc(C)cc(C)n2)NC(=O)c2ccccc2)cc1,8.5% (inactive),–
CCn1cc(-c2ccnc3cc(C(=O)O)nn23)c(C)n1,39.6% (inactive),–

Structure (SMILES),inhibition,inhibition [1] [%]
CCOC(=O)C1=C(C)NC(=O)NC1c1ccc(Cl)cc1Cl (stereo not given),-3.7% (inactive),–
O=S(=O)(Cc1ccccc1)N1CCN(c2ncccn2)CC1,7.7% (inactive),–
CC1=C(C(=O)O)N2C(=O)[C@@H](NC(=O)[C@H](N)c3ccccc3)[C@H]2SC1,-20.5% (inactive),–
Cc1cc(Br)ccc1OCCN1CCCC1,1.2% (inactive),–
Cc1ccc(C(=O)N(CC(=O)NC2CCCC2)c2ccc3c(c2)OCCO3)s1,-11% (inactive),–
COc1ccc(OC)c(NC(=O)c2c(NC(=O)CCC(=O)O)sc3c2CCCCC3)c1,65.1% (active),–
CCCCCCC(=O)N(O)C1CC(=O)N(c2ccccc2)C1=O (stereo not given),65.6% (active),–
O=C(O)C(O)c1ccco1 (stereo not given),65.3% (active),–
COc1ccc2nc(-c3ccccc3)[nH]c2c1,11.7% (inactive),–
O=C(NCc1ccco1)c1cnc2ccccn2c1=O,0.3% (inactive),–
O=c1[nH]c(SCc2n[nH]c(=S)n2-c2ccccc2)nc2sc3c(c12)CCC3,17.3% (inactive),–
Cc1ccc(NC(=O)CN2C(=O)S/C(=C\c3ccc(-c4cccc(C(=O)O)c4C)o3)C2=O)cc1,7.6% (inactive),–
Cc1ccccc1NC(=O)c1c(C)[nH]c(=S)c(C#N)c1-c1ccco1,50.9% (active),–
Cn1cc([N+](=O)[O-])c(C(=O)NCc2ccco2)n1,-1.5% (inactive),–
CCNC(=O)COC(=O)c1ccc(-n2nc(C)cc2C)cc1,5.8% (inactive),–
C=CCNC(=O)/C(C#N)=C/c1cn(-c2ccccc2)nc1-c1ccc(OC)c([N+](=O)[O-])c1,25.3% (inactive),–
COc1ccccc1-c1nnc(SCC(=O)NCc2cccs2)n1N,-0.4% (inactive),–
CN(C)c1cccc(C(=O)OCC(=O)NC2CCCC2)c1,2.1% (inactive),–
COc1ccc2c(c1)CCc1cc(C(=O)N3CCN(c4ccc(N5CCOCC5)nn4)CC3)sc1-2,13.6% (inactive),–
CC(C)n1c(=S)[nH]c2c1c(=O)[nH]c(=O)n2C,-95.1% (inactive),–

Structure (SMILES),inhibition,inhibition [1] [%]
Cc1nn(CC(=O)NCC2CCCO2)c(C)c1[N+](=O)[O-] (stereo not given),5.2% (inactive),–
COc1ccc(-c2cc(-c3ccccc3)nc(=O)[nH]2)cc1,0.5% (inactive),–
CCOc1ccc(NC(=O)NC(=O)N(C)S(=O)(=O)c2ccc(C)cc2)cc1,8.1% (inactive),–
NC(=O)C1CCN(CC(=O)c2c[nH]c3ccc(F)cc23)CC1,1.6% (inactive),–
O=C(COC(=O)c1ccc(NS(=O)(=O)c2cccs2)cc1)NCc1ccco1,59.4% (active),–
CCOc1ccccc1C(=O)NC(C(=O)Nc1cccnc1)C(C)C (stereo not given),3.3% (inactive),–
COc1cc(CNc2ccc3[nH]c(=O)[nH]c3c2)ccc1OCC(=O)NC(C)(C)C,43.9% (inactive),–
COc1cccc(C(C(=O)NC(C)(C)C)N(C(=O)CCC(=O)Nc2cc(C)on2)C(C)(C)C)c1OC (stereo not given),-7.6% (inactive),–
CC(C)(C)SCCNC(=O)CN1C(=O)c2cccc3cccc1c23,35.7% (inactive),–
COc1cccc2nc3cc(C)c(C)cc3nc12,23.4% (inactive),–
CC1=Nc2nc(N3CCCCC3)c(C#N)c3c4c(nc(c23)N1)N(c1ccc(C(C)C)cc1)C(=O)C4,54.8% (active),–
N=C1S/C(=C\c2ccco2)C(=O)N1c1nccs1,50% (active),–
NC(=O)c1ccc2nc(-c3ccccc3)c(-c3ccccc3)nc2c1,4.7% (inactive),–
C/C(=N\NC(=O)c1cccs1)c1ccc(C(=O)O)s1,12.5% (inactive),–
O=C(N/N=C/c1sc(N2CCOCC2)nc1-c1ccccc1)c1cccc(S(=O)(=O)N2CCCC2)c1,51.1% (active),–
Cc1cc(C)c2nc(-c3cccnc3)cc(C(=O)Nc3ccc(S(=O)(=O)Nc4onc(C)c4C)cc3)c2c1,31.4% (inactive),–
O=C(O)CC/C(=C\c1ccc(Cl)c([N+](=O)[O-])c1)c1nc2ccccc2s1,6.1% (inactive),–
O=C(CCl)Nc1nc(-c2ccco2)c(-c2ccco2)s1,66% (active),–
